From PubChem BioAssay AID720540 (National Center for Advancing Translational Sciences (NCATS), 2013) come the findings set out here.

About 460 (35%) of roughly 1,300 compounds were called active. Inconclusive results (about 39%) are left out. The call rests on the fitted dose curve; in most records, active means well fitted inhibition curve with a large enough effect; inconclusive means small, poorly fitted or top-dose-only effect; inactive means flat fitted curve, though single readings scatter. The list shows a part of the results.
Potency means the concentration at half of the fitted maximal effect.

Sequence of Protein phosphatase EYA2 (Homo sapiens) (O00167 whole entry, looked up): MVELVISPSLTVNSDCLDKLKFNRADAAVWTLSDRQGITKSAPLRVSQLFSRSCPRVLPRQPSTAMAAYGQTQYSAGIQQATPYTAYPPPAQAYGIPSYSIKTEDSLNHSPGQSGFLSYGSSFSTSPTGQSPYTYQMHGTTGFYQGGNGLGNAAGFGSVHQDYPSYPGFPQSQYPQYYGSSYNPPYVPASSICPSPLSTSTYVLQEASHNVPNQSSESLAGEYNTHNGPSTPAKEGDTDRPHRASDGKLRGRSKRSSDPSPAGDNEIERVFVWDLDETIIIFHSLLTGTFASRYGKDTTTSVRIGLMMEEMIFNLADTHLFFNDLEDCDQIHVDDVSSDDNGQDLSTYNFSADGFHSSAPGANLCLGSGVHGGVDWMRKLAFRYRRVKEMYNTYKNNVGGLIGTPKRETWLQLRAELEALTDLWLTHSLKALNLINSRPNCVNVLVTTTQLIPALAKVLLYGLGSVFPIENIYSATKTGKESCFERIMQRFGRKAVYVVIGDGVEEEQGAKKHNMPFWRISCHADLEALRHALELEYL

The test deals with Protein phosphatase EYA2 (Homo sapiens) (UniProt O00167). Briefly: qHTS for Inhibitors of the Phosphatase Activity of Eya2: Confirmatory Assay for Cherry-picked Compounds. Further: nearly all actives have a fitted effect of over 65% in size.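 On activity change, negative = inhibition: 0% = DMSO wells and -100% = EGTA control giving full inhibition.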 Conditions: purified EYA2 phosphatase activity, qHTS confirmation; series mostly up to 46.1 µM; activity change, negative = inhibition: at the top concentration. In short, it runs like this:
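Eya2 (0.2 uM working solution) preincubated 10 min at room temperature with compound in pH 7.5 HEPES buffer with MgCl2, BSA, DTT. OMFP added (50 uM working solution), 10 min more; fluorescence 485/525 nm, normalized to EGTA and DMSO.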
(In general: qHTS replaces the single test concentration by a dilution series.)
With `CC(=O)Oc1ccc(C(=O)OCC(=O)c2c(N)n(C)c(=O)n(C)c2=O)cc1OC(C)=O`, the Potency was 4.78 µM (active).
On to `CN(C)c1ccc(/C=C2\C=Cc3ccccc32)cc1N`, for which the Potency is 15.1 µM (active).
Consider `O=C(C[n+]1ccccc1)c1ccc(O)c(O)c1`, for which the “activity change, negative = inhibition” value is -16.6% (inactive).
As to `CCOc1ccc(NC(=O)C2CC(=O)N(CCc3ccc(OC)c(OC)c3)C2)cc1OCC` (stereo not drawn), the Potency is 12 µM (active).
Still for that read-out and setting: to `COc1ccc(S(=O)(=O)c2c(O)c3ccc(C(=O)Nc4cccc(F)c4)cc3[nH]c2=O)cc1` belongs 0.338 µM (active); to `CCc1nnc2c(N(C)C)nc3ccccc3n12`, 15.1 µM (active).
Still for that read-out and setting: the value for `Cc1ccc(/C=C/C(=O)Nc2ccc(N(C)C)cc2)o1` was 19 µM (active).
As to `Nc1[nH]nc2ncc3cc4ccccc4nc3c12`, the Potency was 15.1 µM (active).
On to `COc1ccccc1OCC(=O)Nc1ccc(C(=O)Nc2ccccc2C(=O)O)cc1`, for which the Potency was 16.9 µM (active).
For the molecule `Cc1cccc(N2CCN(C(=O)C3COc4ccccc4O3)CC2)c1C` (stereo not drawn), the “activity change, negative = inhibition” value is -9.42% (inactive).
For `O=C(Cc1ccccc1F)Nc1cccc(S(=O)(=O)N2CCCCC2)c1`, the “activity change, negative = inhibition” value is -11.9% (inactive).
Consider `O=C(O)c1ccc(CSc2nc3ccccc3c(=O)n2-c2ccccc2)cc1`, for which the “activity change, negative = inhibition” value was -26.9% (inactive).
Turning to `Cc1cccc(NC2=C(NCCO)C(=O)c3ccccc3C2=O)c1`, the Potency is 16.9 µM (active).
As for `COc1cc2c(cc1OC)C(c1ccc([N+](=O)[O-])cc1)NCC2` (stereo not drawn), the “activity change, negative = inhibition” value was -11.5% (inactive).
On the same count and under the same terms, to `O=C(O)CSCc1nc2cccnc2n1C1CCCCC1` belongs -11.2% (inactive).
On to `O=C(NC1=C(Nc2ccc(F)cc2)C(=O)c2ccccc2C1=O)c1ccc(Cl)cc1`, for which the “activity change, negative = inhibition” value is -23.3% (inactive).
Consider `CCc1ccc2oc(-c3ccc(OC)cc3)cc(=Nc3c(C)n(C)n(-c4ccccc4)c3=O)c2c1`, for which the Potency is 16.9 µM (active).
Still for that read-out and setting: the value for `Cc1ccccc1NC(=O)CSc1ccc(-c2ccccn2)nn1` was 4.26 µM (active); that for `O=C(CSc1nc2ccccc2n1CCc1ccccc1)c1ccc(O)c(O)c1` was 13.5 µM (active).
On to `O=C1C(=Cc2ccco2)CCC1=Cc1ccco1`, for which the Potency is 4.78 µM (active).
As to `CCOc1cc(/C=C2/NC(=O)NC2=O)cc(Br)c1OCc1ccc(C(=O)O)cc1`, the Potency was 21.3 µM (active).
On the same count and under the same terms, the value for `CC1CCN(C(=O)Nc2ccc3nc(-c4ccco4)c(-c4ccco4)nc3c2)CC1` was 6.75 µM (active).
As to `S=C(Nc1ccc2c(c1)OCCO2)Nc1ccc2c(c1)OCO2`, the “activity change, negative = inhibition” value is -21.9% (inactive).
As to `O=C(Oc1ccc(C(=S)N2CCOCC2)cc1Cl)c1ccccc1F`, the Potency was 8.49 µM (active).
In the case of `COc1ccccc1NC(=O)CCCCCN1C(=O)c2cccc3cccc(c23)C1=O`, the “activity change, negative = inhibition” value was -15.8% (inactive).
Take `CC1CCc2c(sc(NC(=O)/C=C/c3cccs3)c2C(=O)O)C1` (stereo not drawn): the Potency is 19 µM (active).
On the same count and under the same terms, the value for `O=C(O)CCCCCNS(=O)(=O)c1cccc2c1C(=O)c1ccccc1C2=O` was 6.01 µM (active).
Regarding `Cn1c(=O)c2cc(S(=O)(=O)Nc3cccc(F)c3)ccc2n(C)c1=O`, the “activity change, negative = inhibition” value is -21.5% (inactive).
As for `FC(F)(F)c1ccc(CN2C[C@@H]3C(c4ccc(Cl)nc4)C4(c5cccnc5)CC3(C4)[C@H]2c2ccccc2)cc1` (stereo partly drawn), the “activity change, negative = inhibition” value was -20.4% (inactive).
Take `O=C(Nc1ccc(F)cc1)c1nc[nH]c1C(=O)O`: the Potency was 15.1 µM (active).
On the same count and under the same terms, to `O=C(O)C1=NN(c2cc(Cl)c(S(=O)(=O)O)cc2Cl)C(=O)C1` belongs 8.49 µM (active).
Turning to `O=C(Cn1c(S(=O)(=O)Cc2ccccc2)nc2ccccc21)N1CCCCC1`, the “activity change, negative = inhibition” value was -2.49% (inactive).
On to `Cc1cnc(C(=O)Nc2ccccc2-c2ccc(C)o2)cn1`, for which the “activity change, negative = inhibition” value was -7.17% (inactive).
On to `O=C(Nc1nc(-c2ccccn2)cs1)C1CC(=O)N(c2ccc3c(c2)OCCO3)C1` (stereo not drawn), for which the Potency was 7.57 µM (active).
With `COc1ccccc1/C=C/C(=O)Oc1cccc2cccnc12`, the Potency is 9.53 µM (active).
Still for that read-out and setting: to `Oc1c(C(c2ccc(Cl)cc2)N2CCCC2)cc(Cl)c2cccnc12` (stereo not drawn) belongs 6.75 µM (active); to `COc1ccc(C(NC(C)=O)c2cc(Cl)c3cccnc3c2O)cc1OC` (stereo not drawn), 1.69 µM (active).
In the case of `COc1cc2c(cc1OC)-c1cc(Nc3ccc(F)cc3)nc(=O)n1CC2`, the Potency is 2.39 µM (active).
For `Cc1ccccc1C(=O)NC(=S)Nc1ccccc1N1CCCC1`, the Potency is 13.5 µM (active).
Consider `Cc1cc(NC(=O)CSc2nnc(Nc3ccccc3F)s2)no1`, for which the “activity change, negative = inhibition” value is -3.99% (inactive).
For the molecule `O=S(=O)(O)c1ccc(O)c2cc(Nc3ccccc3)ccc12`, the Potency was 7.57 µM (active).
In the case of `COc1ccc(NC(=O)c2ccc(COc3ccccc3)o2)c(OC)c1`, the “activity change, negative = inhibition” value is -18.8% (inactive).
On the same count and under the same terms, the value for `O=C(NN=C1CCCC1)c1[nH]c2ccc(Br)cc2c1-c1ccccc1` was -27.5% (inactive).
On to `CC(C)c1cccc(-c2ccc3c(c2)S(=O)(=O)c2cccc(C(=O)O)c2C3=O)c1`, for which the Potency is 21.3 µM (active).
As to `CCOc1ccc(Nc2cc3n(c(=O)n2)CCc2cc(OC)c(OC)cc2-3)cc1`, the Potency is 6.75 µM (active).
With `O=C(CC(=O)c1c(F)cccc1Cl)c1ccccc1O`, the “activity change, negative = inhibition” value was -12.4% (inactive).
For the molecule `N#C/C(=C/c1ccc(OC(=O)c2ccc(Br)s2)cc1)c1nc2ccccc2[nH]1`, the “activity change, negative = inhibition” value was -20.4% (inactive).
Still for that read-out and setting: the value for `N=C1/C(=C/c2ccc(-c3cccc(C(=O)O)c3)o2)C(=O)N=C2SC=C(c3ccccc3)N12` was -20.3% (inactive).
On to `O=C1/C(=C/C=C/c2ccco2)SC(=S)N1NS(=O)(=O)c1ccccc1`, for which the Potency was 7.57 µM (active).
For the molecule `COc1ccc(C(=O)Nc2ccc3c(c2)CCCN3C(=O)c2cccs2)c(OC)c1`, the Potency was 8.49 µM (active).
As to `N#Cc1c(N)n(-c2ccc(C(=O)O)cc2)c2nc3ccccc3nc12`, the Potency is 16.9 µM (active).
The same measure, in the same setting: the value for `O=C(O)c1ccc2nc(-c3ccco3)c(-c3ccco3)nc2c1` was 8.49 µM (active).
As to `O=c1nc2c(O)cccn2c2c1c(=O)[nH]c1ccccc12`, the Potency was 4.26 µM (active).
`COC(=O)c1ccc(C23CC4(C2)[C@H](CN(CC2CCCCC2)[C@@H]4c2ccccc2)C3c2ccc(Cl)nc2)cc1` (stereo partly drawn): the “activity change, negative = inhibition” value is -20.7% (inactive).
`O=[N+]([O-])c1ccc([N+](=O)[O-])c(Nc2ccc(N3CCOCC3)cc2)c1`: the Potency was 10.7 µM (active).
The same measure, in the same setting: to `CC(=O)Nc1ccc(S(=O)(=O)O)c2cc(S(=O)(=O)O)c(N=Nc3ccc(N=Nc4ccc(S(=O)(=O)O)cc4)c4ccc(S(=O)(=O)O)cc34)c(O)c12` belongs 1.51 µM (active); to `Cc1ccc(C(=O)Oc2ccc(C(=O)COC(=O)c3cnccn3)cc2)cc1`, 0.478 µM (active).
With `COc1ccccc1/C=C/C=N/N1CCN(Cc2cccc3ccccc23)CC1`, the Potency is 8.49 µM (active).
